NPR1 antag = antagonists of human natriuretic peptide receptor Npr1; actives 1.6% (n = 76,000); AID 1347048; P16066; HEK293 hNpr1 GloSensor cGMP, ANP-stimulated luminescence; Potency, µM (titrated, usually from 46.3 µM), for inactives: top-dose activity change, negative = inhibition, most hits filed as inhibitors; calls by dose curve; further: nearly all actives have a fitted effect of over 60% in size
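HEK293 cells stably expressing human Npr1 and cGMP GloSensor pGS-40F, loaded 2 h with 2% GloSensor reagent, given compound 30 min at room temperature. Luminescence read before and 20 min after 0.1 nM hNppA.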
3T3 cytotox = cytotoxic compounds in NIH 3T3 cells; actives 4.3% (n = 94,000); NIH 3T3 viability, CellTiter-Glo ATP luminescence, 48-72 h; Potency, µM (doses to about 96.7 µM), without a hit: at the top dose activity change, negative = cytotoxicity, hits mostly inhibitors; further: nearly all actives have a fitted effect of over 55% in size
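Cytotoxicity was measured by CellTiter-Glo ATP luminescence after 48 or 72 h compound exposure at 37 °C. Mouse NIH 3T3 fibroblasts were seeded at 400 cells/well and dosed by 23 nL pin transfer.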
HEK cytotox = HEK 293 cell cytotoxicity; HEK 293 viability, ATP luminescence (CellTiter-Glo), 48-72 h; Potency, µM (top dose mostly 115 µM), without a hit: at the top dose activity change, negative = cytotoxicity, actives largely listed as inhibitors; AID 1345083; actives 6.6% (n = 94,000); further: nearly all actives have a fitted effect of over 60% in size
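Viability of HEK 293 cells, plated at 250 cells/well, was judged by cellular ATP after compound treatment for 48 or 72 hr. Luminescence was imaged 10 min after CellTiter-Glo addition at room temperature.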
FLuc inh = Photinus pyralis luciferase inhibition; purified P. pyralis luciferase, luminescence, biochemical; Potency, µM (series often up to 115 µM), actives largely listed as inhibitors; actives 2.5% (n = 76,000); P08659; further: nearly all actives have a fitted effect of over 65% in size
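Cell-free enzyme assay, 10nM P. pyralis luciferase, luciferin and ATP each at 10uM. Inhibition profiled over a 6-point titration, read as luminescence.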
* = called active by the depositor; i = inactive; ? = inconclusive; · = no result given; ! = not active in a repeat; [ ] = remark or other dose. Compounds with a hit are over-represented: about 11% of the library has one in this group of screens. Unless noted, the call rests on the fitted dose curve; in most records, active means well fitted curve in the direction sought with a large enough effect; inconclusive means small, poorly fitted or top-dose-only effect, or another doubt; inactive means no such curve, though single readings can be large; an effect the other way counts as inactive or inconclusive. On the % scale 0 is the no-effect control and ±100 the full control effect; potency means the concentration at half of the fitted maximal effect.

SMILES	NPR1 antag	3T3 cytotox	HEK cytotox	FLuc inh
CN1CCC(Cn2ccc3c(N4CCOCC4)nc(-c4cccc(N[S+](C)(=O)[O-])c4)cc32)CC1	0.2%	?	?	i
CC1CCN(CC2CCCNCC2)CC1 (stereo not drawn)	-5.2%	-0.3%	?	i
C[S+](=O)([O-])c1ccc(-c2nccc3c(=O)cc(-c4cccnc4)oc23)cc1	-2.7%[70.6 µM]	25.1µM*	?	i
CC1=C[C@@H](CN2CCC(CO)CC2)[C@H](C(C)C)C[C@H]1Cc1nnc(-c2ccc([N+](=O)[O-])cc2)o1	-1.8%	?	?	i
Cc1ccc(-c2cccc(CN3CCCC3C(=O)NCc3cccc(C(F)(F)F)c3)c2)cc1Cl (stereo not drawn)	·	39.8µM*	39.8µM*	·
CSc1ccc(-c2ccc3c(c2)C(=O)N2CCN(C(=O)C4CCCCC4)C[C@@H]2C(=O)N3)cc1	-13.4%	?	?	i
COc1ccc(C(=O)N2CCCC3(CNc4ncccc4[S+](=O)([O-])N3)C2)cc1 (stereo not drawn)	·	-15.1%	-2.0%	·
Cc1nn2c(c1-c1ccccc1C(N)=O)N(C(=O)c1ccccc1)CCC2	0.5%[70.6 µM]	?	i	i
C=CCN1CCc2ccccc2N(CC(O)COc2ccc(OC)cc2)CCC1=O (stereo not drawn)	·	?	-21.2%[57.5 µM]	·
Cc1cc2c(-c3cccc(S(C)(=O)=O)c3)nc(-c3c(C)noc3C)cc2[nH]1	?	8.91µM*	?	i
COc1ccc(CN2CCCC23Cc2ccccc2CNC3=O)cc1F (stereo not drawn)	·	-15.1%	?	·
Cc1noc2c(NC(C)C)cc(-c3cccc(C(F)(F)F)c3)nc12	-2.6%[70.6 µM]	?	100µM*	i
O=C(Cc1cccs1)N1CC(c2noc(C3CCCN3CC3CC3)n2)C1 (stereo not drawn)	2.3%	-20.4%	-7.5%	i
Clc1ccccc1C1(c2ccnc(CC3CC3)n2)CCNCC1	-1.8%	79.4µM*	?	i
O=C(COc1ccccc1)Nc1ccc2c(c1)CN(Cc1ccccc1F)C(=O)CO2	?	?	?	i
COC(=O)c1cccc(COCC2=CC(C)(C)COc3ccc(OC)cc32)c1	·	?	28.2µM*	·
COCc1ccc2c(c1)c(OC(C)(C)C(=O)NCCN1CCOCC1)nn2Cc1cccnc1	4.8%	?	-2.3%	i
CC(=O)Nc1cccc(-c2ccc3ncn(-c4ccc(F)cc4F)c(=O)c3n2)c1	-1.7%[70.6 µM]	?	89.1µM*	i
O=C(N[C@@H]1CCNC[C@H]1O)c1cccc(-c2ccc(OC(F)(F)F)cc2)c1	2.9%	17.8µM*	?	i
CNC(=O)c1cc(C)nc2onc(C3CCCN(C(=O)Cc4ccccc4)C3)c12 (stereo not drawn)	·	-33.1%	-21.2%	·
CCn1ccc(C(=O)N2CCN(c3cc(-c4ccc(Cl)cc4)[nH]n3)CC2)n1	?	?	?	i
COc1ccc(-c2nccc3c(=O)cc(N4CCOCC4)oc23)cc1OC	-1.0%[70.6 µM]	10µM*	?	i
Cc1nn(-c2ccccc2)c2c1C(C1CC1)N(C1CCN(C(=O)c3ccc(F)cc3)C1)C2=O (stereo not drawn)	·	?	35.5µM*	·
COc1ccc(C(=O)N2CCC3(CC2)NC(=O)N(c2cccc(F)c2)N3)c(OC)c1	-10.6%	-16.7%	?	i
O=C(NC1CCCN(c2cc(-c3ccccc3)[nH]n2)C1)c1c[nH]c2ccccc12 (stereo not drawn)	-19.5%	?	?	39.8µM*
SMILES	NPR1 antag	3T3 cytotox	HEK cytotox	FLuc inh
Cc1ncsc1C(=O)N1CCC2(CC1)OC(=O)N(Cc1ccccc1F)C2(C)c1ccccc1 (stereo not drawn)	2.1%	10µM*	-29.4%	i
O=c1[nH]c(N2CCOCC2)nc2c1CCN(Cc1ccc(Cl)cc1F)CC2	-1.5%	?	?	i
COc1cccc(-c2cc(C(=O)NCC#N)c3cnn(C)c3n2)c1	·	39.8µM*	?	·
O=C(NCc1ccc2c(c1)OCO2)C1CCCN1C(=O)c1cccc(-c2ccccn2)c1 (stereo not drawn)	·	-8.4%	i	·
CC(=O)N1Cc2ccccc2NC(=O)C12CCNC2 (stereo not drawn)	·	i	i	·
Cc1cc(Cl)ccc1C(=O)N1Cc2cnn(Cc3ccc(F)cc3)c2C1	?	?	44.7µM*	i
CC(Cc1cccnc1)Nc1cc(-c2ccccc2F)nc2ccnn12 (stereo not drawn)	4.3%	?	79.4µM*	i
O=C(COc1ccccc1)Nc1ccc2c(c1)CN(CCc1ccc(F)cc1)C(=O)CO2	15.8µM*	?	?	?
COc1ccccc1-c1nc(C(=O)NCCc2ccc(Cl)cc2)n2ccncc12	·	28.2µM*	?	·
COCCN1C(=O)[C@@H]2C[C@@H](CN2Cc2ccc(C(F)(F)F)cc2)Oc2ccccc21	-1.9%[70.6 µM]	?	79.4µM*	i
Cc1nn2c(c1-c1ccccc1C(N)=O)N(C(=O)Cc1cccc(F)c1)CCC2	-1.3%[70.6 µM]	?	-15.6%[172 µM]	i
COCc1nc(-c2ccc(OC3CN(C(=O)c4ccc(OC)cc4)C3)cc2)no1	1.41µM*	?	?	i
Cc1ccccc1Oc1ncccc1CNC(=O)c1ccc2c(c1)OCO2	-1.8%	?	-10.6%	i
CC(C)N1CC[C@H](c2nnc(-c3ccccc3F)o2)C1	3.0%[70.6 µM]	i	i	39.8µM*
O=C(NCC1CC1)C1CCN(C(=O)c2ccc(-c3cncnc3)cc2)CC1	·	-27.5%	-14.6%	·
COc1ccc(NC(=O)c2ccc3c(c2)N(C)C2CCCCCN2C3=O)cc1Cl (stereo not drawn)	-7.4%	39.8µM*	44.7µM*	i
O=C(NC1CCCC1)N1CCN(CCCn2nc3n(c2=O)CCCC3)CC1	·	-26.5%	-16.5%	·
O=C(COc1ccc(Cl)cc1)N1CCC(c2n[nH]c(=O)n2Cc2ccc(F)cc2)CC1	-3.6%	3.16µM*	?	i
COc1cccc(CC(=O)N2CCC3(CC2)OC(=O)N(Cc2ccccc2F)C3(C)c2ccccc2)c1 (stereo not drawn)	-4.0%	25.1µM*	?	i
O=C(CCc1ccc(O)cc1)N[C@H]1CC[C@H](Nc2nccc(-c3cccnc3)n2)C1	-11.8%	50.1µM*	39.8µM*	i
C=CCN(Cc1ccccc1OC)C(=O)c1cnc2ccccn12	5.9%	?	?	i
Cn1nccc1C(=O)NCC1Cn2cccc2CN1Cc1ccccc1 (stereo not drawn)	-5.1%	?	79.4µM*	i
CN1CCN(C(=O)C[C@@H]2CCNC[C@@H]2Cc2cc(-c3ccc(C(C)(C)C)cc3)on2)CC1	16.2%	79.4µM*	?	i
COc1ccc(NC(=O)O[C@@H]2C=C[C@H](c3c(C)nn(-c4ccc(F)cc4)c3C)C2)cc1	-29.6%[70.6 µM]	?	?	?
Cc1noc(C)c1-c1cc2cc(C(C)C)oc2c(NC2CCOCC2)n1	1.5%[70.6 µM]	?	100µM*	i
COCc1nc2nc(-c3ccccc3)c(-c3ccc([S+](C)(=O)[O-])cc3)cc2n1C	·	89.1µM*	i	i

Assay outcomes from PubChem BioAssay.
